This note sets out measurements from PubChem BioAssay AID1347147 (National Center for Advancing Translational Sciences (NCATS), 2019).

The structures appear in SMILES notation. Records with an inconclusive call do not appear. Entries that show only a call come without a potency. Calls of active or inactive are those of the source. Calls come from the whole dose curve; as a rule, active = well fitted inhibition curve with a large enough effect; inconclusive = small, poorly fitted or top-dose-only effect; inactive = no such curve, though single readings can be large or run the other way.
Potency is the fitted concentration of half-maximal effect.

Sequence of N-terminal Xaa-Pro-Lys N-methyltransferase 1 (Homo sapiens) (Q9BV86 whole entry, looked up): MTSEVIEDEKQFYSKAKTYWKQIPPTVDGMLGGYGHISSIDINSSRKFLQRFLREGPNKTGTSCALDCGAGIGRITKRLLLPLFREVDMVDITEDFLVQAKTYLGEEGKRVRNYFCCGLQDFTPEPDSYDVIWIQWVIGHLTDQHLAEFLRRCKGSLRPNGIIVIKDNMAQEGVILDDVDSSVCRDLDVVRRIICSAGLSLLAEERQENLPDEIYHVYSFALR

For the experiment, the target named is N-terminal Xaa-Pro-Lys N-methyltransferase 1 (Homo sapiens) (UniProt Q9BV86). Put plainly: qHTS Assay for Inhibitors of N-terminal methyltransferase 1 (NTMT1): MTaseGlo Confirmatory Screen, Round 2. Particulars: NTMT1 enzyme, MTase-Glo SAH luminescence; series mostly up to 57.4 µM. From the text:
Assay Submitter (PI): Rong Huang Ph.D, Purdue University, West Lafayette, IN 47907
The N-terminal methytransferase 1 is the first methyltransferase that methylates protein alpha-N-amines and plays an important role in regulating cell mitosis, chromatin interactions and DNA repair. It is observed to be over-expressed in various cancer patient tissues like malignant melanoma and colorectal cancer tissues. Knockdown of NTMT1 in cancer cells causes cell mitotic defects and enhances sensitivity to DNA damaging chemotherapeutics. […] These critical cellular processes in which NTMT1 is implicated, coupled with emerging links to cellular dysfunction, strengthen the inference that NTMT1 is a compelling novel anticancer target. Progress have been made in understanding the molecular properties of NTMT1 and the biological consequences of protein alpha-N-terminal methylation, but there are no specific small molecule probes available for NTMT1 to fully characterize its MTase activity. To address this unmet need, a panel of assay is created and established to enable quantitative high-throughput screening (qHTS) for novel, potent, and selective small molecule NTMT1 inhibitors. Two orthogonal qHTS that use different reagents (ThioGlo vs. MTaseGlo) are developed for primary robotic screening against the NCATS chemical library of more than 400,000 small molecules. Identified inhibitors are reacquired, validated, and further characterized.
MTaseGlo Assay is a luminescence screen that measure the activity of methyltransferases based on the reaction product S-adenosyl homocysteine (SAH). The substrate SAM is converted to SAH upon enzyme activation. MTase-Glo reagent and detection solution convert SAH to ATP and measure the light from the luciferase reaction.
Early Translation Branch (ETB)
National Center for Advancing Translational Sciences (NCATS)
National Institute of Health (NIH)
NTMT1 enzyme, substrate SPKRIA, control peptide RCC1-6 is provided by the Huang laboratory.
In brief, 3 µL of enzyme mixture (final concentrations of 125 nM and 100 µM for NTMT1 and SAM, respectively) into all wells of a 1,536-well solid-bottom white plate (Greiner Bio One, Monroe, NC). 23 nL of DMSO or Ac-RCC1-10 (final concentration range 234 nM to 143 microM) was transferred via Wako Pin-tool (Wako Automation, Richmond, VA) and incubated (RT) for ~15 minutes. Next, 1 µL of substrate (final concentration 1 µM) or buffer was dispensed, and the reaction proceeded for 30 minutes (RT, protected from light) followed by a 1 microL addition of [5X] MTase-Glo Reagent(R). Samples were incubated (RT, protected from light) for 30 minutes to allow for SAH to be converted to ADP, followed by a 5 microL addition of [1X] MTase-Glo Detection Solution(R) to allow for ADP to be converted to ATP, which was then detected with a luciferase reaction. Samples were centrifuged for 15 seconds at 1,000 RPM's, followed by a RT incubation for 30 minutes. Plates were then read using Luminescence optics on a ViewLux detector. Data were normalized to no-enzyme (0% activity) and no-inhibitor (DMSO; 100%) controls, and the resulting percent inhibition data were fitted to a 4-parameter Hill equation using Graphpad Prism.
For `COC(=O)C1=C(C)NC(C)=C(C(=O)OC)C1c1ccccc1[N+](=O)[O-]`, the Potency entry was “inactive”.
For `Brc1c(NC2=NCCN2)ccc2nccnc12`, the Potency result is “inactive”.
As to `CN(C)[C@@H]1C(=O)C(C(N)=O)=C(O)[C@@]2(O)C(=O)C3=C(O)c4c(O)ccc(Cl)c4[C@@H](O)[C@H]3C[C@@H]12`, the Potency entry is “inactive”.
Turning to `O=C(O)Cc1ccc(O)c(O)c1`, the Potency result was “inactive”.
As for `Cc1cc(C)c(/C=C2\C(=O)Nc3ccccc32)[nH]1`, the Potency entry is “inactive”.
In the case of `OC[C@H]1O[C@H](n2cnc3c(N[C@H]4CCC[C@@H]4O)ncnc32)[C@H](O)[C@@H]1O`, the Potency entry was “inactive”.
Turning to `S=C(Nc1ccccc1)Nc1nccs1`, the Potency entry was “inactive”.
On to `Cc1cc(C)c(CNC(=O)c2cc(-c3ccc(CN4CCOCC4)cc3)cc3c2cnn3C2CCCC2)c(=O)[nH]1`, for which the Potency entry is “inactive”.
As to `COC(=O)[C@@H]1[C@H]2C[C@H]3c4[nH]c5ccccc5c4CCN3C[C@@H]2CC[C@@H]1O`, the Potency entry is “inactive”.
As for `COc1cc(CNC(=O)CCCCCCC(C)C)ccc1O`, the Potency entry is “inactive”.
As for `COc1cc2c(NC3CCN(C)CC3)cc(N3CCCCN(C)CC3)cc2cc1OCCOCCN(C)C`, the Potency entry is “inactive”.
In the case of `COc1cc2c(NC3CCN(CC4CCCCC4)CC3)nc(N3CCCCC3)nc2cc1OCCCN1CCCCC1` it was “inactive”.
As for `Oc1ccc(O)cc1`, the Potency entry is “inactive”.
On to `CCN1CCC[C@H]1CNC(=O)c1cc(S(N)(=O)=O)ccc1OC`, for which the Potency entry is “inactive”.
Take `N#C/C(=C\c1ccc(O)c(O)c1)C(=O)NCCc1ccccc1`: the Potency entry is “inactive”.
Turning to `C=CCN1CCc2cc(O)c(O)cc2[C@H](c2ccccc2)C1`, the Potency entry is “inactive”.
Consider `O=C1Nc2ccc(I)cc2/C1=C/c1cc(Br)c(O)c(Br)c1`, for which the Potency was 8.91 µM (active).
Take `CC(C)NCC(O)c1ccc(O)c(O)c1` (stereo not given): the Potency result was “inactive”.
With `O=[N+]([O-])c1ccc(-c2nc(-c3ccc(F)cc3)c(-c3ccncc3)[nH]2)cc1`, the Potency entry was “inactive”.
`O=C(/C=C/c1ccc(O)cc1)c1ccc(O)cc1O`: the Potency result is “inactive”.
Under `C=CCN1CCc2c(cc(O)c(O)c2Cl)C(c2ccccc2)C1` (stereo not given) stands “inactive”; under `CN(C)CCCc1cc(C(=O)Nc2ccc(-c3ccncc3)cc2)ccc1O`, “inactive”.
Consider `CCN(CC)C(=S)SSC(=S)N(CC)CC`, for which the Potency result was “inactive”.
As to `Nc1nc(Nc2ccccc2)nc2c1ncn2[C@@H]1O[C@H](CO)[C@@H](O)[C@H]1O`, the Potency entry was “inactive”.
For `CN=c1nc(-c2ccccc2)n(-c2ccccc2)s1`, the Potency was 1 µM (active).
Consider `NC[C@@H]1O[C@H](C23CC4CC(CC(C4)C2)C3)Cc2c1ccc(O)c2O`, for which the Potency entry was “inactive”.
With `CC(C)NC[C@@H](O)c1ccc(O)c(O)c1`, the Potency entry was “inactive”.
In the case of `CCCc1cc(C)[nH]c(=O)c1CNC(=O)c1cc(-c2ccc(N3CCN(C(C)C)CC3)nc2)cc2c1cnn2C(C)C` it was “inactive”; in that of `Nc1ncnc2c1[nH]c(=S)n2C1OC(CO)C(O)C1O` (stereo not given), “inactive”; in that of `CN(C)CCCN1c2ccccc2Sc2ccc(Cl)cc21`, “inactive”.
Turning to `Cn1ncc(S(=O)(=O)Cc2ccccc2)c(Br)c1=O`, the Potency entry was “inactive”.
Under `Nc1nc(F)nc2c1ncn2[C@@H]1O[C@H](CO)[C@@H](O)[C@@H]1O` stands “inactive”.
As to `S=C(S)N1CCCC1`, the Potency result was “inactive”.
Regarding `C[C@H](Cc1ccc(O)c(O)c1)[C@@H](C)Cc1ccc(O)c(O)c1`, the Potency is 15.8 µM (active).
Under `CCN1C(=O)C=CC1=O` stands “inactive”.
On to `Nc1ncnc2c1ncn2[C@@H]1O[C@H](CO)[C@@H](O)[C@H]1O`, for which the Potency entry was “inactive”.
For `COC(=O)[C@H]1[C@H]2C[C@H]3c4[nH]c5ccccc5c4CCN3C[C@H]2CC[C@@H]1O`, the Potency result is “inactive”.
With `OC[C@H]1O[C@@H](n2cnc3cncnc32)[C@H](O)[C@@H]1O`, the Potency was 5.62 µM (active).
In the case of `OCC1OC(n2cnc3c(=S)nc[nH]c32)C(O)C1O` (stereo not given) it was “inactive”; in that of `CCNC(=O)[C@H]1O[C@H](n2cnc3c(N)nc(NCCc4ccc(CCC(=O)O)cc4)nc32)[C@@H](O)[C@@H]1O`, “inactive”.
